Screens as filed in PubChem.
Many of the other results were omitted from the sample, so hits are more common in it than they were.
APE1 inh: APE1 (human) endonuclease inhibition. P27695. recombinant APE1, TAMRA/BHQ-2 abasic DNA cleavage fluorescence. Potency, µM (top dose mostly 65.8 µM), inactives show at the highest dose activity change, negative = inhibition, actives largely listed as inhibitors. 0.35% of 350,000 active. AID 2517;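 note: plate controls were vehicle for no effect and reference inhibitor for full effect; nearly all actives have a fitted effect of over 55% in size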
Target sequence (P27695 whole entry, looked up): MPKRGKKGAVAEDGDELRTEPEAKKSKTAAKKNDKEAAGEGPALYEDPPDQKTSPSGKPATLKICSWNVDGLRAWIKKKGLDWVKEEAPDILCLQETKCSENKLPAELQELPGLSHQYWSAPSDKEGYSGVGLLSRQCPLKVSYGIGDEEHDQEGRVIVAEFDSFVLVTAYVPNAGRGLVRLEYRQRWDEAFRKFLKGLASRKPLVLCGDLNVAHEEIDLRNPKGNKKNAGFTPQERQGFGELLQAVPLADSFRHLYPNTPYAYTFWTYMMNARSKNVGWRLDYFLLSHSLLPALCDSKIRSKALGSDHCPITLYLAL
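Step 1: APE1 (0.75 nM) with compound, 15 min RT. Step 2: add 50 nM fluorophore/quencher THF duplex. Step 3: three fluorescence reads 60 s apart (525/598 nm); read 3 minus read 1 = reaction progress.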
BLM helicase inh: blocks DNA unwinding by human BLM helicase. P54132. Potency, µM (highest dose often 56.1 µM), for the others: at the top dose activity change, negative = inhibition, actives largely listed as inhibitors. recombinant BLM DNA unwinding, fluorescence dequenching. 0.2% of 350,000 active;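 note: plate controls were vehicle for no effect and no enzyme for full effect; nearly all actives have a fitted effect of over 35% in size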
RECQ1 helicase: RECQ1 (human) helicase inhibition. P46063. RECQ1 DNA unwinding, red fluorescence kinetic read. Potency, µM (highest dose often 57.3 µM), inactives show top-dose activity, negative = inhibition, actives largely listed as inhibitors. 0.54% of 240,000 active. AID 2549;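 note: plate controls were vehicle for no effect and no enzyme for full effect; nearly all actives have a fitted effect of over 30% in size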
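RECQ1T1 50 nM; forked duplex (20 bp + 30-nt ss tails) 200 nM, ATP 2 mM final; pH 8.0, 2 mM MgCl2, 2.5 ug/ml poly(dI-dC); 15 min compound preincubation; discontinuous kinetic read over 2 h at RT.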
KDM4E inh: inhibitors of human JMJD2E histone demethylase; B2RXH2; JMJD2E catalytic domain, FDH-coupled NADH fluorescence (FDH is formaldehyde dehydrogenase); Potency, µM (top dose mostly 57.1 µM), for inactives: top-dose activity change, negative = inhibition, hits mostly inhibitors; 1.6% of 230,000 active; AID 2147; active = well fitted inhibition curve with a large enough effect, not every such curve was filed as active; inconclusive = small, poorly fitted or top-dose-only effect, or another doubt; inactive = no such curve, though single readings can be large or run the other way;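 note: 0% = wells with enzyme and -100% = buffer wells without enzyme; nearly all actives have a fitted effect of over 50% in size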
L3MBTL1 block: inhibitors of human L3MBTL1; Q9Y468; AlphaScreen L3MBTL1–H3K9me1 peptide binding; Potency, µM (series often up to 57.1 µM), for the others: at the highest dose activity, negative = inhibition, actives largely listed as inhibitors; 0.66% of 230,000 active; note: nearly all actives have a fitted effect of over 60% in size
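Displacement of a biotinylated histone H3(1-15) peptide monomethylated at Lys9 (75 nM) from L3MBTL1 (50 nM) was measured by AlphaScreen after a 30 min room-temperature compound incubation; cefsulodin titration served as intraplate control.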
GoLoco inh red: RGS12 GoLoco-Gai1 interaction inhibition. P63096. Gai1:RGS12 GoLoco peptide FP, rhodamine, 10 min. Potency, µM (top dose mostly 61.6 µM), for inactives: at the highest dose activity, negative = inhibition, hits mostly inhibitors. 0.44% of 230,000 active. AID 880; active = well fitted inhibition curve with a large enough effect, not every such curve was filed as active; inactive = no such curve, though single readings can be large or run the other way; note: nearly all actives have a fitted effect of over 30% in size
Starred values were filed as active, the others as inactive; i = inactive; ? = inconclusive; nt = no result shown; ! = a repeat was not active; [ ] = remark or other dose. Unless noted, calls come from the whole dose curve; as a rule, active = well fitted curve in the direction sought with a large enough effect; inconclusive = small, poorly fitted or top-dose-only effect, or another doubt; inactive = no such curve, though single readings can be large; an effect the other way counts as inactive or inconclusive. Unless noted, % is set by controls: 0 for no effect and ±100 for the full control effect; potency is the fitted concentration of half-maximal effect.

SMILES	APE1 inh	BLM helicase inh	RECQ1 helicase	KDM4E inh	L3MBTL1 block	GoLoco inh red
Nc1cccn2c(-c3ccc(Cl)c(Cl)c3)cnc12	0%	-4%	-3%	20µM*	?	36%
CCCC(=O)NC(c1ccccc1)c1ccc2cccnc2c1O (stereo not drawn)	22%	-15%	nt	nt	?	nt
COC(=O)c1ccccc1NC1=C/C(=N\S(=O)(=O)c2ccc(C(=O)O)cc2)c2ccccc2C1=O	?	20µM*	nt	nt	nt	nt
S=c1[nH]nc(-c2ccccn2)n1/N=C/c1cccc2ccccc12	7%	2%	-16%	?	32µM*	20%
COc1cc(/C=C(\C#N)c2nc3ccccc3[nH]2)ccc1OCc1cccc(C(F)(F)F)c1	nt	-28%	nt	nt	nt	nt
CC(C)(C)c1ccc(CN(Cc2ccco2)c2cnc(S(C)(=O)=O)nc2C(=O)Nc2ccc(F)cc2)cc1	nt	-8%	nt	nt	nt	nt
O=C(N[C@@H]1C/C=C\C[C@@H](CC(=O)N(CCO)Cc2ccccc2)C(=O)NCCOC1=O)OCC1c2ccccc2-c2ccccc21	24µM*	nt	nt	nt	-6%	nt
CC(C)(C)[C@H]1COC(=O)[C@H](NC(=O)OCC2c3ccccc3-c3ccccc32)C/C=C\C[C@@H](CC(=O)N[C@H](CO)Cc2ccccc2)C(=O)N1	-16%	nt	nt	nt	-1%	nt
C[n+]1ccccc1/C=C1\Sc2ccccc2N1CCO	25%	-4%	nt	nt	-5%	nt
COc1ccc(C(=O)C[N+]2(C)CCOCC2)cc1	10%	-7%	-6%	-1%	nt	7.1µM*
CC(=O)c1cc(-c2ccc(F)cc2)n(CCC(=O)NCc2ccccc2C)c1C	nt	-6%	nt	nt	nt	nt
Cc1ccc(NC(=O)CN(C)S(=O)(=O)c2cnc[nH]2)cc1	nt	-1%	nt	nt	nt	nt
O=S(=O)(c1ccc(NC(=S)NN=C2CCCCC2)cc1)N1CCOCC1	35µM*	-5%	0%	?	8%	14%
Oc1ccc(C2Oc3cc(O)cc(O)c3CC2O)cc1 (stereo not drawn)	-7%	3%	i	-9%	nt	14%
Cc1nc(N2CCOCC2)c2c(C(=O)N3CCN(c4cccc(C)c4C)CC3)c(C)oc2n1	nt	2%	nt	nt	nt	nt
CCN1CCN(c2ccc(N=Cc3ccc(O)cc3O)cc2)CC1	-2%	-3%	i	14µM*	-16%	14%
OC[C@@H]1[C@@H](c2ccccc2)C(c2ccccc2)=NN1c1ccccc1	-16%	-10%[75.6 µM]	-14%[81.1 µM]	nt	72%	5%[88.7 µM]
CC(/C=N/n1c(-c2cc(C)[nH]n2)n[nH]c1=S)=C\c1ccco1	-12%	0%	25µM*	-19%	?	10%
CCCOc1cccc(-c2cc(C(=O)N/N=C/c3ccccn3)c3ccccc3n2)c1	0%	-14%	nt	nt	nt	nt
COC(CNC(=O)c1ccc2nc(-c3ccccc3)c(-c3ccccc3)nc2c1)OC	7%	-12%	-23%	?	nt	1%
Cc1ccc(C(=O)Nc2ccccc2C(=O)NC(Cc2ccccc2)C(=O)O)cc1 (stereo not drawn)	11%	-4%	i	?	11%	11%
Fc1cccc2sc(Nc3nc4cc5c(cc4s3)OCO5)nc12	27%	2%	-6%	480%	7%	-2%
Cc1ccc(S(=O)(=O)N2CC=C(c3c(C)n(C)c4ccccc34)CC2)cc1	0%	-9%	-16%	-2%	-5%	119%
COC(=O)C1=C(O)/C(=C\c2cc(C)n(-c3ccccc3F)c2C)N=C1C	-5%	1%	33%	22µM*	nt	62%
COCc1cc(C)nc2sc3c(=O)n(-c4ccccc4C(F)(F)F)nnc3c12	nt	1%	nt	nt	nt	nt
O=S(=O)(c1cccc2ccccc12)N1CCN(c2ccc(Cl)c(Cl)c2)CC1	nt	-4%	nt	nt	nt	nt
O=C(/C=C1\NC2(CCCC2)Cc2ccccc21)C(=O)N/N=C/c1ccc(O)c(O)c1	3%	-1%	1%	-3%	14µM*	29%
N#C/C(=C\c1ccc(O)c(O)c1)C(=O)N1CCCC1	-11%	-9%	2%	14µM*	-2%	6%
